Laboratory results reported in the supplement of paper PMC11417369.
Over roughly 25,000 sequences, “ln(normalized median fluorescence intensity)” has its median near 9.7; the highest 2% begin near 11. The list comes from a sample in which the highest values are over-represented; it also holds similar and randomly drawn sequences.

system: PfAP2-HC AP2 domain (GST-tagged); experiment: gcPBM binding intensity (ln(normalized median fluorescence intensity)); higher = stronger DNA binding
In short: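 Probes on an Agilent 4 × 180k array were primer-extended, double-stranded and 36 bp long, taken from intergenic genomic regions, with negative controls added. GST-tagged P. falciparum DNA-binding domains from E. coli, about 25 μg on average, were applied to the array for 1 h in 1× PBS containing 1% milk, 0.2 mg/ml BSA, 0.5% salmon testes DNA and 0.03% Triton X-100. Binding intensity, obtained after Alexa488 anti-GST antibody detection and a 488 nm scan, is the highest Masliner-normalised natural-log median intensity across replicate spots of either probe orientation.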

Sequence	gcPBM binding intensity (ln)
TAAATAAATTTATACACACACACACCCATATATATA [CACACA_site849]	10.9
ATAAATACTAGGCACACACACATATATATATATATA [CACACA_site2080]	10.4
CAGTTTAATTTACATAGTACATAATATTTTAATTTT [XGTACX_site1793]	9.65
AGCACATTATTCAAAAGTACAAATAGGTATTGTATA [XGTACX_site6107]	9.59
AAAAAAAAAAAAAAAACACACATACACCCCCACCCA [CACACA_site9117]	10.2
GGACAACAAACAAACACACACAAAAAAAAAATAAAA [CACACA_site3791]	11
CATATACACGAACACACACACATATATATATATATA [CACACA_site4437]	10.5
GTTATAAATAAATATACACACATATATAAAATACAT [CACACA_site7146]	9.97
TACATATAAAAGTACACACACACACCCATATATATA [CACACA_site941]	11
AAAAACCATTGGCACACACACATAATATATAATATA [CACACA_site4903]	11.4
TTTTACTAAATATATACACACATTATACAGATATAT [CACACA_site5765]	9.86
AACTTGTATTTATACACACACACACTAGCTTTTTTT [CACACA_site5132]	10.4
TGGCAAAATAGGCACACACACATATACATATATATT [CACACA_site1059]	10.3
ACCCATTTAACAAAATGTACATTATTATAATTACTT [XGTACX_site7105]	9.72
AATATAAGGATATATACACACATAAATACATACATA [CACACA_site7859]	9.99
CATAAAAATTGAAGCACACACACAAAAGAAATACAA [CACACA_site1112]	10.7
CCATTTACATTGTGAAGTACTAAAAAAAAATGTAGA [XGTACX_site7882]	9.48
TGAAATACGAATTATTGTACTTATGTGTAAGATGGC [XGTACX_site4472]	9.71
ATTATACACCCGCGCACACACAACAAAAAAAAAAAA [CACACA_site5871]	11.1
TTTATTTTTATGGTCACACATATTTTTAAAACTATA [CACACA_site4372]	9.77
TAAATAAATATATATTCACACACAAACATATATATA [CACACA_site9332]	10.5
TTTTATTATTTTTGTTGTACAGTATACTGTATGATT [XGTACX_site5359]	9.69

Sequence	gcPBM binding intensity (ln)
TACATATATATATACACACATACATATATATACGCA [CACACA_site792]	9.85
TTTTTAAAAATATACACACACAGATATTATAGATAT [CACACA_site6511]	10.1
ATACAACAAAAATAAGCACACACAAATATACATACA [CACACA_site9201]	10.8
AAAAAAAACAGACACACACACATTCAATATAAAACA [CACACA_site41]	11.3
TTTATAAAATTATTTGCATGTAACAATTATAAATTG [TGCATGCA_site1026]	9.42
CTATATGTTAAATTCTCACACATTATTACAATTTAA [CACACA_site5979]	9.67
TACTTAAAAAAAAAAAAAATAAATATTATGTATTAT [CACACA_negctrl_site138]	9.36
TGGAAAATTATAAGGTGTACATATAAGCTATTATAT [XGTACX_site118]	9.63
TGCAAGGAAAAACACACACACACATAAATGTATATA [CACACA_site751]	10.4
AAAAAAAAAATATACACACACACATACACATAAATA [CACACA_site3808]	10.4
AAAGGATATAGACACACACACACATATATATATATA [CACACA_site2200]	11.4
TAAAACAAAATAACATGTACAAAAAAAAAAAAAAAA [XGTACX_site2915]	9.24
TAAAAGTTGAAGCACACACACAAAAGAAATACAATA [CACACA_site6649]	11.3
AATGGCAAAATAGGCACACACACATATACATATATA [CACACA_site1058]	10.9
GACATAGTCATATACTGTACTTTATATTATTGTGTA [XGTACX_site6636]	9.66
AATATATATATATATACACACACACCGATATATATA [CACACA_site8158]	11.2
TAAATTTATAGACACACACACATATAAATAAATATA [CACACA_site6530]	10.8
AAAAAAAAAAAGAAGGAAACATTTGACCAAAAATAT [GTGCAC_negctrl_site404]	9.58
AACACGCGCAGACACACACACACACGCACATATATA [CACACA_site7104]	10.9
CATACAGATATATATACACACATACAGATAAATACA [CACACA_site4592]	9.95
ATATAACATGGACACACACACATATATATATATTAT [CACACA_site6135]	10.4
AAGAAAAAAAAAAAAACACACATATATATATATATA [CACACA_site2027]	10.2
